CYP2C9 activ – CYP2C9 (human) activation; AID 1024; activation factor at 5 µM; 96,000 tested, 1.4% active; P11712; recombinant CYP2C9, luciferin-H conversion, luminescence; active compounds read high; factor 1 = untreated enzyme, 0 = blocked;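 active means activation factor of 2 or more for CYP2C9 at a 5 µM dose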
CYP2C19 act – activators of human cytochrome P450 2C19. P33261. recombinant CYP2C19, luciferin-H EGE luminescence; active compounds read high; 0 = fully inhibited enzyme, 1 = untreated enzyme. activation factor at 5 µM. 96,000 tested, under 10 active. AID 1025;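 active means activation factor of at least 2 at 5 µM in the primary screen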
sEH activator – activators of human soluble epoxide hydrolase; purified human sEH enzymatic activity, activator screen; activation, % at 2 µM; P34913; 91,000 tested, 0.04% active; in the data active means activation above about 37%
Target sequence (P34913 whole entry, looked up): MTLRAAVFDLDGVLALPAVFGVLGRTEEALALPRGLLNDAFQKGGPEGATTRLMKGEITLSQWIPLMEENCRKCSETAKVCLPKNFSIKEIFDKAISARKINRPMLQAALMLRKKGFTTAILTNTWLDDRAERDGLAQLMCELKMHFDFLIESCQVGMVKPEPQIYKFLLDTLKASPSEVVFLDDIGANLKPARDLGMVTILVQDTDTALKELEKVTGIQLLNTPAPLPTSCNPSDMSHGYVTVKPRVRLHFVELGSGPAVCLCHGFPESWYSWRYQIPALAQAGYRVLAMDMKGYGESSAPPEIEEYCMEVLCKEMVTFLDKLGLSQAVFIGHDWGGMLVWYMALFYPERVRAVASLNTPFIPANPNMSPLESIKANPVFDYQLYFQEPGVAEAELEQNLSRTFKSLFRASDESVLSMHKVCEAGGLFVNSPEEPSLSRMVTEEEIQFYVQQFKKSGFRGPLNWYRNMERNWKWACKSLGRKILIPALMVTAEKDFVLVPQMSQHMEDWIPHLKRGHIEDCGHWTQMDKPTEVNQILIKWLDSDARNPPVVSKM
sEH inh – soluble epoxide hydrolase (human) inhibition; recombinant human sEH enzymatic activity assay; inhibition, % at 2 µM; 91,000 tested, 0.34% active; P34913; in the data active means inhibition above about 80%
CYP2C19 inh – human CYP2C19 inhibition; P33261; CYP2C19 Supersomes, luciferin-H EGE luminescence, 30 min; inhibition, % at 5 µM; 96,000 tested, 21% active; AID 778;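 active means CYP2C19 inhibition above a set limit at 5 µM in the primary screen, cut at about 50% in these data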
CYP2C9 inhib – blocks human cytochrome P450 2C9 | CYP2C9 Supersomes, luciferin-H conversion, luminescence | inhibition, % at 5 µM | 96,000 tested, 20% active | AID 777;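 active means blocking of liver enzyme CYP2C9 beyond about 50% at 5 µM, limit read from the data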
Hits are given with their value; – = inactive; · = not tested or not shown. Only some compounds are listed: those with a hit (about 27% of all), similar ones and a draw of the others.

SMILES	CYP2C9 activ	CYP2C19 act	sEH activator	sEH inh	CYP2C19 inh	CYP2C9 inhib
O=C(NCc1cccnc1)c1ccc(S(=O)(=O)N2CCCCC2)cc1	–	–	–	–	61	–
Cc1ccc(C(=O)CC2(O)C(=O)N(Cc3ccc4c(c3)OCO4)c3ccccc32)cc1 (stereo unspecified)	–	–	–	–	54	–
Cc1cc(C(=O)CN2C(=O)NC3(CCCCC3)C2=O)c(C)n1Cc1ccc2c(c1)OCO2	–	–	–	–	–	–
COc1ccc(-c2nc(C#N)c(N3CC(C)OC(C)C3)o2)cc1OC (stereo unspecified)	·	·	–	–	·	·
Cc1ccc(SC(C)C(=O)N2CCCC2)cc1 (stereo unspecified)	–	–	–	–	76	–
CC(C)N(C(=O)CSc1nn2c(=O)c(C(C)(C)C)nnc2s1)c1ccccc1	–	–	–	–	88	89
CCS(=O)(=O)N1CCC(C(=O)NCc2cccc(OC)c2)CC1	–	–	·	·	–	–
COc1ccc(Cl)cc1S(=O)(=O)n1ccnc1C(C)C	–	–	–	–	74	–
Cc1ccc2c(c1)[nH]c1c(N3CCN(Cc4ccc5c(c4)OCO5)CC3)ncnc12	–	–	·	·	82	93
CN1CCN(S(=O)(=O)c2ccc(Sc3nnc(-c4cccs4)n3-c3ccccc3)nc2)CC1	–	–	–	–	–	–
CCOC(=O)N1CCC(N2C(=O)c3ccccc3C2Nc2ccccc2C)CC1 (stereo unspecified)	–	–	–	–	65	80
CCN(CC(=O)Nc1cccc(OC)c1)C(=O)C1CCN(C(=O)Nc2ccccc2)CC1	–	–	–	–	–	–
S=C1COC(c2ccccc2)N1c1ccccc1 (stereo unspecified)	·	·	–	–	·	·
CC1CCCCN1S(=O)(=O)c1ccc(S(=O)(=O)NCCc2ccncc2)cc1 (stereo unspecified)	·	·	–	–	·	·
C=CCSc1nn2c(=O)c3ccccc3nc2s1	–	–	–	–	–	–
CCn1c(=O)n(CC)c2cc(S(=O)(=O)N3CCc4ccccc43)ccc21	–	–	–	–	96	95
CN(C(=O)c1ccncc1)c1nnc(-c2cnccn2)s1	–	–	–	–	89.2	96.8
O=c1oc2ccccc2c2c1SC(C(F)(F)F)C2 (stereo unspecified)	–	–	–	–	–	–
CCOc1cc(CNc2ccccc2SC)ccc1O	–	–	–	–	67	–
COc1ccc(NC(=O)c2cc3c(-c4ccc(OC)c(OC)c4)nn(C)c3s2)cc1OC	–	–	–	–	57	74
O=C(CCN1CCN(c2ccccc2F)CC1)Nc1ccc2c(c1)OCO2	–	–	·	·	71	88
CCCCCCC1C(C#N)=C(N)OC2=C1C(=O)CC(C)(C)C2 (stereo unspecified)	·	·	–	–	·	·
CC1CCC(C(C)C)C2=C1C(C#N)(C#N)C(C#N)(C#N)C(c1ccccc1)N2 (stereo unspecified)	–	–	–	–	–	70.4
O=C(NCCc1c[nH]c2ccccc12)c1cnc2sccn2c1=O	2.5	–	–	–	88.7	–
COc1ccc(-c2nn(CC(=O)Nc3ccc(Cl)c(Cl)c3)c(=O)c3ccccc23)cc1	–	–	–	–	–	87
SMILES	CYP2C9 activ	CYP2C19 act	sEH activator	sEH inh	CYP2C19 inh	CYP2C9 inhib
CCSc1nc2c(sc3nc(C)cc(C)c32)c(=O)[nH]1	–	–	–	–	–	57.9
CSc1ccc(S(=O)(=O)NCCSC(C)(C)C)cc1	–	–	–	–	85.8	–
CC1CCCC/C1=N\NS(=O)(=O)c1ccc(Br)cc1 (stereo unspecified)	–	–	–	–	–	50.8
COc1ccccc1N1CCN(CC(=O)Nc2cc(F)ccc2C)CC1	–	–	–	–	–	–
Cc1ccccc1NS(=O)(=O)c1cc(C(=O)N2CCc3ccccc3C2)ccc1C	–	–	–	–	53.6	66.7
Cc1cc(NC(=O)CN2CCCC2c2nc3ccccc3s2)no1 (stereo unspecified)	–	–	·	·	–	–
Cc1ccc(-c2cc(C(=O)N/N=C/c3c(C)nn(-c4ccccc4)c3C)[nH]n2)cc1	–	–	–	–	–	–
CC1(C)Cc2c(sc3c2c(=N)n(Cc2ccco2)c(=O)n3CC(=O)Nc2ccc(Cl)cc2)CO1	–	–	·	·	–	–
COc1cccc(-n2c(C)nn(C)c2=O)c1	–	–	·	·	–	–
Cc1ccc(-c2noc(CCCc3ccccc3)n2)cc1	–	–	–	–	–	–
COc1ccc(Cl)cc1C(=O)NNC(=O)c1cccnc1	–	–	–	–	–	–
Cc1cc(Cl)ccc1OC(C)C(=O)NCCCCc1ccccc1 (stereo unspecified)	–	–	–	–	–	56
Cc1onc(-c2ccccc2Cl)c1C(=O)Nc1ccccc1	·	·	–	–	·	·

Screens from PubChem.
